# Laboratory results reported in the supplement of paper PMC10849652.
# Targets with a hit are over-represented here; the source holds about 8,800 in all. About 0.5% of all pairs of compound and target were hits. A number with no mark means an inactive call.
# What was measured:
# Assay in all cases: log2 fold change, soluble protein after heating vs DMSO (PISA); higher = thermal stabilisation; K562 lysate, 10 uM; active = over 0.2 and 3.5 SD of the protein, either way, in both replicates (recomputed)
# lapatinib = compound: CS(=O)(=O)CCNCc1ccc(-c2ccc3ncnc(Nc4ccc(OCc5cccc(F)c5)c(Cl)c4)c3c2)o1 [lapatinib]
# Summary of the method: (§1)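 A 30 min treatment with 10 μM compound was applied to crude K562 extract at 1 mg/mL protein in PBS pH 7.4 with 1 mM MgCl2. Heating for 3 min spanned 48°C-58°C, after which aliquots were pooled, adjusted to 0.5% NP-40 at 4°C and spun at 21,000xg for 90 min. TMTpro 16plex LC-MS/MS of the supernatant, with channel sums equalised, gave values recorded as log-two fold change in thermal stability against solvent controls, from duplicates.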
# pictilisib = compound: CS(=O)(=O)N1CCN(Cc2cc3nc(-c4cccc5[nH]ncc45)nc(N4CCOCC4)c3s2)CC1 [pictilisib]
# Summary of the method: as §1
# crizotinib = compound: C[C@@H](Oc1cc(-c2cnn(C3CCNCC3)c2)cnc1N)c1c(Cl)ccc(F)c1Cl [crizotinib]
# Summary of the method: as §1
# [1] = compound: C[C@H](C1=CC=C(C=C1)C(=O)NC2=C3C=CNC3=NC=C2)N
# Summary of the method: as §1
# duvelisib = compound: C[C@H](Nc1ncnc2nc[nH]c12)c1cc2cccc(Cl)c2c(=O)n1-c1ccccc1 [duvelisib]
# Summary of the method: as §1
# gandotinib = compound: Cc1cc(Nc2cc(CN3CCOCC3)c3nc(C)c(Cc4ccc(Cl)cc4F)n3n2)n[nH]1 [gandotinib]
# Summary of the method: as §1
# tozasertib = compound: Cc1cc(Nc2cc(N3CCN(C)CC3)nc(Sc3ccc(NC(=O)C4CC4)cc3)n2)n[nH]1 [tozasertib]
# Summary of the method: as §1
# doramapimod = compound: Cc1ccc(-n2nc(C(C)(C)C)cc2NC(=O)Nc2ccc(OCCN3CCOCC3)c3ccccc23)cc1 [doramapimod]
# Summary of the method: as §1
# bafetinib = compound: Cc1ccc(NC(=O)c2ccc(CN3CC[C@H](N(C)C)C3)c(C(F)(F)F)c2)cc1Nc1nccc(-c2cncnc2)n1 [bafetinib]
# Summary of the method: as §1
# [2] = compound: Cc1cccc(CC(=O)N2CCc3c2ccc(-c2cn(C)c4ncnc(N)c24)c3F)n1
# Summary of the method: as §1
# nilotinib = compound: Cc1cn(-c2cc(NC(=O)c3ccc(C)c(Nc4nccc(-c5cccnc5)n4)c3)cc(C(F)(F)F)c2)cn1 [nilotinib]
# Summary of the method: as §1
# [3] = compound: Cc1nc(Nc2n[nH]c3c2CN(C(=O)N[C@H](CN(C)C)c2ccccc2)C3(C)C)c2sccc2n1
# Summary of the method: as §1
# dasatinib = compound: Cc1nc(Nc2ncc(C(=O)Nc3c(C)cccc3Cl)s2)cc(N2CCN(CCO)CC2)n1 [dasatinib]
# Summary of the method: as §1
# [4] = compound: Cc1ncc(-c2ccnc(Nc3ccc(S(C)(=O)=O)cc3)n2)n1C(C)C
# Summary of the method: as §1
# [5] = compound: Cn1cc(-c2ccc3c(c2)CCN3C(=O)Cc2cccc(C(F)(F)F)c2)c2c(N)ncnc21
# Summary of the method: as §1
# quisinostat = compound: Cn1cc(CNCC2CCN(c3ncc(C(=O)NO)cn3)CC2)c2ccccc21 [quisinostat]
# Summary of the method: as §1
# tipifarnib = compound: Cn1cncc1[C@@](N)(c1ccc(Cl)cc1)c1ccc2c(c1)c(-c1cccc(Cl)c1)cc(=O)n2C [tipifarnib]
# Summary of the method: as §1
# [6] = compound: NC(=O)Nc1cc(-c2cccc(F)c2)sc1C(=O)N[C@H]1CCCNC1
# Summary of the method: as §1
# [7] = compound: NC(=O)c1cnc(N[C@@H]2CCCC[C@@H]2N)nc1Nc1cccc(-n2nccn2)c1
# Summary of the method: as §1
# [8] = compound: NC1(c2ccc(-c3nc4ccn5c(=O)[nH]nc5c4cc3-c3ccccc3)cc2)CCC1
# Summary of the method: as §1
# UniProt P27816, sequence (P27816 whole entry, looked up): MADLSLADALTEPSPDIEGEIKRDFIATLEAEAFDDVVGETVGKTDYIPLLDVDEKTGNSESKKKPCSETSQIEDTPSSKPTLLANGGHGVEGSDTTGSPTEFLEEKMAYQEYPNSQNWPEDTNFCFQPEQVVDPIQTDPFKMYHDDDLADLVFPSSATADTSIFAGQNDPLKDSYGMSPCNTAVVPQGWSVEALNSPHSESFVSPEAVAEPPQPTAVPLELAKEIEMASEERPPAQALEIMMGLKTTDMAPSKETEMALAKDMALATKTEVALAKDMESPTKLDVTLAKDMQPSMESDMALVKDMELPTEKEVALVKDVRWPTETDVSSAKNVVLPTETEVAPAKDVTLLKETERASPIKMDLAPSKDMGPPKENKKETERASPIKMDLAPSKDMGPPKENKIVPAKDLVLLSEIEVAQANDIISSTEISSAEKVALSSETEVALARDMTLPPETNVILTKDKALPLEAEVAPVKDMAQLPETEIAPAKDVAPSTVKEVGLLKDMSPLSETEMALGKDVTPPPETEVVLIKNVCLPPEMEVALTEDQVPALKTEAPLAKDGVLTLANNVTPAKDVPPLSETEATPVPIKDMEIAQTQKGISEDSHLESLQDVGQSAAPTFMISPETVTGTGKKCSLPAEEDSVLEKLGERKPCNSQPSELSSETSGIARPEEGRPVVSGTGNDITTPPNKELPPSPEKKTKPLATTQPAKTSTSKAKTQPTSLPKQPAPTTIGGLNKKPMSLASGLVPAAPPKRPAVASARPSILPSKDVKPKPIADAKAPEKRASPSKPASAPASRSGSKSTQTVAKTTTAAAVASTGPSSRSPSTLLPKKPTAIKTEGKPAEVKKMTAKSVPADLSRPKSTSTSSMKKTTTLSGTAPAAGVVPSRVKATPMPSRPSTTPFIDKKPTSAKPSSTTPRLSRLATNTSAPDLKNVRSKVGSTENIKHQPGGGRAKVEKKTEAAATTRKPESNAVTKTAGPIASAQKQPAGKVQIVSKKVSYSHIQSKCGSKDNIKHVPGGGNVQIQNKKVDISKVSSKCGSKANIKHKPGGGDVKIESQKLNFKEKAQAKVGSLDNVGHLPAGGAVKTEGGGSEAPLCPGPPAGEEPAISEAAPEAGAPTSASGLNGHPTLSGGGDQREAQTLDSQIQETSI
# UniProt Q16539, sequence (Q16539 whole entry, looked up): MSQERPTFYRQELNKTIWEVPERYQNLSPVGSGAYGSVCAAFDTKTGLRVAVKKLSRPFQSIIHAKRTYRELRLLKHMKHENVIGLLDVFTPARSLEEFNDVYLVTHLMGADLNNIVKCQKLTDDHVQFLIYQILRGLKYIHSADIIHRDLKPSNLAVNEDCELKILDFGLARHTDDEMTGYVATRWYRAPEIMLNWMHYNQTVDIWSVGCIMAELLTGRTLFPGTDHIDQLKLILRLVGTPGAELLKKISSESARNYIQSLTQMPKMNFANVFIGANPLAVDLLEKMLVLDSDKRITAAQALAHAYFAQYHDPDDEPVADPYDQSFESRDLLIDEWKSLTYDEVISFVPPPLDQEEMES
# UniProt Q13163, sequence (Q13163 whole entry, looked up): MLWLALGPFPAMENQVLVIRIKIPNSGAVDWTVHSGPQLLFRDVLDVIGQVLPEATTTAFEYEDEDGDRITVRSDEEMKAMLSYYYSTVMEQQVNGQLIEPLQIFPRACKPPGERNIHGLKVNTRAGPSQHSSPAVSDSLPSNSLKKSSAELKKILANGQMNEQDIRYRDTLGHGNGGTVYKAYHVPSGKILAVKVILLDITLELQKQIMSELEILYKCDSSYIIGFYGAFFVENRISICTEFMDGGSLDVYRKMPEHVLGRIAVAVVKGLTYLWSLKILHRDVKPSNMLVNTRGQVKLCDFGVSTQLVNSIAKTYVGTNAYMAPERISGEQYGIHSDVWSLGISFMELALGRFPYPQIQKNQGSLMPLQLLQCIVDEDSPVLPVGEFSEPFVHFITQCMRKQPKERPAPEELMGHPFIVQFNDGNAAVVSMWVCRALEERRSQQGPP
# UniProt Q7Z3U7, sequence (Q7Z3U7 whole entry, looked up): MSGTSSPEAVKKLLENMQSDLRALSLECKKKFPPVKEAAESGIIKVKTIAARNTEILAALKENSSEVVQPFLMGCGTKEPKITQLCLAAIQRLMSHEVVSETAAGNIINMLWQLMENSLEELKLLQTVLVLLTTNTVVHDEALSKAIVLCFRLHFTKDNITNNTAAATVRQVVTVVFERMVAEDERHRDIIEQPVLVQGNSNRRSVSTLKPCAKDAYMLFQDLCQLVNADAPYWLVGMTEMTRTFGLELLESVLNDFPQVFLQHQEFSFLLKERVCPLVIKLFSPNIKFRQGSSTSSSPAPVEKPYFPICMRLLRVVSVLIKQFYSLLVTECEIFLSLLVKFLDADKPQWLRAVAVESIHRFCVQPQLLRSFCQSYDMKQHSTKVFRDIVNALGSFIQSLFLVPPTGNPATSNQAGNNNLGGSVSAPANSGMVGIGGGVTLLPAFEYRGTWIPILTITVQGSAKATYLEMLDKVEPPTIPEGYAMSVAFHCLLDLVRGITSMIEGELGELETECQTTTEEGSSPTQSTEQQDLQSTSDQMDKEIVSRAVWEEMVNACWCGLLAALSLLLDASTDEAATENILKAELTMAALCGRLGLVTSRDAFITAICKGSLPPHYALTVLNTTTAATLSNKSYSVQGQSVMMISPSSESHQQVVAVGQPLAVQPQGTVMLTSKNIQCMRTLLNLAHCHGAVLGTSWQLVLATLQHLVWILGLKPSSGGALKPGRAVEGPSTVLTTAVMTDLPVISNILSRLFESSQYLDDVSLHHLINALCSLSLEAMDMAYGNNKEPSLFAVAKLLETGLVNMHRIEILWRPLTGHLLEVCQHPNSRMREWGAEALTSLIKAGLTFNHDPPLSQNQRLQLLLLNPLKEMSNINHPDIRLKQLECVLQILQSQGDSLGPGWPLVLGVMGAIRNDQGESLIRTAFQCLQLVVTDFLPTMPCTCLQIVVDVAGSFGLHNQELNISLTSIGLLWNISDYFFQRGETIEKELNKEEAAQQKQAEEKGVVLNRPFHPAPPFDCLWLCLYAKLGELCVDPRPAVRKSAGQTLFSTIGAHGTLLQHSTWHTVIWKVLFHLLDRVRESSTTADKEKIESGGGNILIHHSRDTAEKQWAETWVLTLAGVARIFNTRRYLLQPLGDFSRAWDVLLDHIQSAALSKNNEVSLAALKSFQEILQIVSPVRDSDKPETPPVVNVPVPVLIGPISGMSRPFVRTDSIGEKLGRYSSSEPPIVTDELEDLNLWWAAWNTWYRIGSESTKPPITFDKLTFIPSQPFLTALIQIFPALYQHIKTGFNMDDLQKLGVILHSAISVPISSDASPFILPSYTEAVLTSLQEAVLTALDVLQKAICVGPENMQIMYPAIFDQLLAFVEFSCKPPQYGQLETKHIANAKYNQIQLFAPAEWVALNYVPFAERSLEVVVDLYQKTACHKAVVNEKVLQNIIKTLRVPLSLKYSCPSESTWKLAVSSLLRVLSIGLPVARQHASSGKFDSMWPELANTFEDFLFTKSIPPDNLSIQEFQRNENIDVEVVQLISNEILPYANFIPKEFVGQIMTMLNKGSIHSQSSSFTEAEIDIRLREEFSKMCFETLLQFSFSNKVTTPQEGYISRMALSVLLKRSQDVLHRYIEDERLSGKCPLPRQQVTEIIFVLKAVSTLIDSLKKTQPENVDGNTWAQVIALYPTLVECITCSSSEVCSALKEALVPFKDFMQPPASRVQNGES
# UniProt Q09328, sequence (Q09328 whole entry, looked up): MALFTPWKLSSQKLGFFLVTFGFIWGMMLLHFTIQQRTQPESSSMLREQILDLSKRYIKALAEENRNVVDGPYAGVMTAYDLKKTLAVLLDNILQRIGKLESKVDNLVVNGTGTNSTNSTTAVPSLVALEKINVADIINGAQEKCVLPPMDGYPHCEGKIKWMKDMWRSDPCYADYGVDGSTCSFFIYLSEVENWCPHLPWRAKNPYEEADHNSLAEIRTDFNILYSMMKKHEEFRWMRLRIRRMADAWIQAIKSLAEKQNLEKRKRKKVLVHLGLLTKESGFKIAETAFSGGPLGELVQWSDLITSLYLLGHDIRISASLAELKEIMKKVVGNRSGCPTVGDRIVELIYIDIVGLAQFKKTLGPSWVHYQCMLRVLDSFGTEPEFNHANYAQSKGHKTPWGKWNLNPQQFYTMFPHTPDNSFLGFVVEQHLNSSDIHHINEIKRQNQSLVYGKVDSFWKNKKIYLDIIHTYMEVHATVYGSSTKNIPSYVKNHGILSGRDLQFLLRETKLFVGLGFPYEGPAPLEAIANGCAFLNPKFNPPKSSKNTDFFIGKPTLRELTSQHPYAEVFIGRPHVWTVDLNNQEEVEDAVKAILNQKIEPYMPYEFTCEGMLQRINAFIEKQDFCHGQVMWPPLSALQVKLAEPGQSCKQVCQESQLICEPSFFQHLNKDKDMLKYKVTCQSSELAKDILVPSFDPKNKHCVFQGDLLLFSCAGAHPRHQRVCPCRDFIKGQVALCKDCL
# UniProt Q07866, sequence (Q07866 whole entry, looked up): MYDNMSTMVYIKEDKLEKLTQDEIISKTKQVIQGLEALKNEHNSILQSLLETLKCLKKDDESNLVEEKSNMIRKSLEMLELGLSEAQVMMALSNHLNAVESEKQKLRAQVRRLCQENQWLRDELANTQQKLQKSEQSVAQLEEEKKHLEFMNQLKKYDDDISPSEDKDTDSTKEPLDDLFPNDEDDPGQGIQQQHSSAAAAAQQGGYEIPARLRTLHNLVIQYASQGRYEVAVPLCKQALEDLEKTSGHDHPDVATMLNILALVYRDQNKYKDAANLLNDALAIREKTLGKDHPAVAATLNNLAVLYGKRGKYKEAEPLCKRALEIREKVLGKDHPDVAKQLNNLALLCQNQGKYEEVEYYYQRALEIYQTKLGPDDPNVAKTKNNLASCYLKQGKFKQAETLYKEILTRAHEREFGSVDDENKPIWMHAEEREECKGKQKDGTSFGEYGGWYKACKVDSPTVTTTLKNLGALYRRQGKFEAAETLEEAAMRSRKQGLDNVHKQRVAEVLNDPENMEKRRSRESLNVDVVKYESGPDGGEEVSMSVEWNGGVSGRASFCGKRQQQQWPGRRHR
Target,log2 fold change (lapatinib),log2 fold change (pictilisib),log2 fold change (crizotinib),log2 fold change [1],log2 fold change (duvelisib),log2 fold change (gandotinib),log2 fold change (tozasertib),log2 fold change (doramapimod),log2 fold change (bafetinib),log2 fold change [2],log2 fold change (nilotinib),log2 fold change [3],log2 fold change (dasatinib),log2 fold change [4],log2 fold change [5],log2 fold change (quisinostat),log2 fold change (tipifarnib),log2 fold change [6],log2 fold change [7],log2 fold change [8]
MON2 isoform 5 (UniProt Q7Z3U7),-0.034,-0.027,-0.077,-0.042,0.003,-0.031,0.001,-0.011,-0.035,0.12,-0.006,-0.021,-0.072,0.018,0.039,-0.074,-0.004,0.021,0.005,-0.003
MACO1 (UniProt Q8N5G2),0.016,0.041,0.003,-0.019,0.015,-0.008,0.138,-0.035,-0.001,-0.001,-0.003,0.017,-0.092,0.066,0.004,0.042,0.042,0.033,-0.02,0.054
KLC1 isoform 6 (UniProt Q07866),-0.011,-0.001,0,-0.009,-0.031,-0.073,-0.004,0.026,-0.008,0.005,0.009,-0.017,-0.021,-0.009,0.009,-0.014,-0.005,-0.014,0.002,0.017
MMS19 isoform 8 (UniProt Q96T76),-0.03,-0.04,-0.074,0.049,-0.003,-0.101,-0.004,0.023,-0.066,0.004,-0.014,0.019,-0.043,0.018,-0.011,-0.056,-0.002,0.053,0.014,0.004
LBR (UniProt Q14739),-0.071,-0.068,0.063,0.159,-0.039,-0.285 (active),-0.003,-0.06,-0.114,-0.096,-0.026,0.015,-0.04,-0.004,0.003,0.065,-0.03,-0.048,0.006,0.08
MAP2K4 isoform 2 (UniProt P45985),-0.036,-0.077,-0.086,0.619 (active),-0.012,-0.031,-0.087,-0.032,-0.05,-0.059,-0.013,0.052,-0.014,0.248,0.046,-0.112,-0.023,0.019,0.063,0
MAP4 (UniProt P27816),-0.002,0.012,0.013,-0.032,-0.004,0.058,-0.014,-0.044,0.018,-0.007,-0.002,-0.001,0.013,0.016,-0.036,-0.001,0.012,-0.034,-0.011,-0.003
MGAT5 (UniProt Q09328),0.022,0.066,-0.051,0.098,0.018,-0.106,-0.037,0.023,0.079,-0.112,0.035,0.01,-0.005,0.012,0.002,0.051,-0.02,-0.019,0.022,-0.003
MCU (UniProt Q8NE86),-0.145,-0.041,-0.125,-0.03,0.037,-0.311 (active),-0.02,0.085,-0.108,0.032,-0.044,0.012,-0.065,0.072,0.006,-0.054,-0.096,0.011,0.025,-0.085
MAP2K5 (UniProt Q13163),0.038,-0.021,-0.109,0.013,0.152,-0.089,,-0.017,-0.436,0.105,0.019,-0.086,-0.229,-0.143,0.079,-0.152,-0.015,0.925 (active),0.035,-0.048
MAPK14 isoform 2 (UniProt Q16539),-0.008,-0.054,-0.028,0.222,-0.026,-0.086,0.001,,0.765,-0.122,0.523,0.041,0.879 (active),0.037,0.033,-0.031,-0.039,-0.035,0.076,-0.018
MACROD1 (UniProt Q9BQ69),0.011,-0.013,-0.066,0.084,0.04,-0.017,-0.03,-0.012,-0.102,0.052,0.036,-0.099,-0.066,0.021,0.055,-0.083,0.005,0.022,-0.006,-0.024
